Some test systems named below: NCI-H23 lung; NCI-H226 lung; NCI-H322M lung; HOP-62 NSCLC; NCI-H460 lung; HOP-92 NSCLC; NCI-H522 lung; A549/ATCC NSCLC; 786-0 renal; COLO 205 colon.
Common to all, as to assay: NCI-60 one-dose screen, 48 h (100 = growth as untreated, 0 = no growth, -100 = all killed)
Common to all, as to conditions: 10 µM unless noted

The structures appear in SMILES notation. The panel holds about 83,000 compounds, 20% with a hit somewhere; the sample as a whole holds those more often.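 Plates (96-well) were seeded with cells, treated with compound at one concentration, and incubated for 48 hours before percent growth was determined.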 Unmarked numbers belong to inactive results. Calls of active or inactive are those of the source. The calls were made as follows: active = growth percent below 10; inactive = the rest.

For the compound `CC(=O)n1c(-c2ccc(Cl)cc2)nc2c(c1=O)C(c1ccc(Cl)cc1)c1sc3c(Cl)cccc3c1O2` (stereo not given), the growth in the test with NCI-H23 lung was -0.859% (active); in the test on NCI-H226 lung, 9.2% (active); in the test on NCI-H322M lung, 16.7%; with HOP-62 NSCLC it was 7.03% (active); with NCI-H460 lung it was -30.4% (active); with HOP-92 NSCLC it was 1.47% (active). In addition, the growth in the test with NCI-H522 lung is -32.9% (active); in the test with A549/ATCC NSCLC, -63.7% (active); with 786-0 renal it was -50.1% (active); in the test on COLO 205 colon it was -55.9% (active).
Take `COc1ccc(OC)c(-c2c(C#N)c(-c3ccc(Cl)cc3)nc3c2c(-c2ccccc2)nn3-c2ccccc2)c1`: the growth in the test with NCI-H23 lung is 102%; with NCI-H226 lung, 98.3%; in the test on NCI-H322M lung it was 95.7%; with HOP-62 NSCLC, 99.3%; in the test with NCI-H460 lung, 103%; in the test on HOP-92 NSCLC it was 101%. The growth in the test on NCI-H522 lung is 86%; in the test with A549/ATCC NSCLC, 98.4%; with 786-0 renal it was 98.1%; in the test with COLO 205 colon, 104%.
As to `COc1cccc(-c2nc3sccn3c2/C=C/C(=O)c2ccc(C(F)(F)F)cc2)c1`, the growth with NCI-H23 lung is 95%; in the test on NCI-H226 lung it was 88.6%; with NCI-H322M lung it was 87.5%; in the test on HOP-62 NSCLC, 100%; in the test with NCI-H460 lung it was 83.7%; with HOP-92 NSCLC, 66.4%. The growth is 55.6% in the test with NCI-H522 lung, 85.1% with A549/ATCC NSCLC, 82.1% in the test on 786-0 renal and 102% with COLO 205 colon.
Turning to `O=C1/C(=C\c2c[nH]c3ccccc23)c2ccccc2N1c1c(Cl)cccc1Cl`, the growth with NCI-H23 lung is -80.1% (active); in the test with NCI-H226 lung, 14.7%; in the test with NCI-H322M lung, 18.8%; in the test with HOP-62 NSCLC, 19.6%; with NCI-H460 lung, -89.5% (active); in the test with HOP-92 NSCLC, -13.7% (active). The growth is -57.9% (active) in the test with NCI-H522 lung, 0.113% (active) with A549/ATCC NSCLC, -37.7% (active) in the test with 786-0 renal and -100% (active) in the test with COLO 205 colon.
For the compound `CCOC(=O)c1c(-c2ccc(Cl)cc2)c(C#N)c(=O)n(-c2ccccc2CC)c1N`, the growth in the test with NCI-H23 lung was 76.9%; in the test with NCI-H226 lung it was 85.4%; in the test with NCI-H322M lung, 78.7%; in the test on HOP-62 NSCLC, 97.5%; in the test with NCI-H460 lung, 82.3%; with HOP-92 NSCLC, 65.9%. Besides, the growth was 92% in the test on NCI-H522 lung, 85% with A549/ATCC NSCLC, 93.4% in the test on 786-0 renal and 111% with COLO 205 colon.
Regarding `COc1ccc(C2CC(c3cccc(OC)c3)=NN2C(=O)c2cc(OC)c(OC)c(OC)c2)cc1` (stereo not given), the growth in the test with NCI-H23 lung is 30.6%; with NCI-H226 lung it was 79.9%; in the test with NCI-H322M lung it was 45.1%; in the test with HOP-62 NSCLC, 39.9%; in the test with NCI-H460 lung, 11.4%; in the test on HOP-92 NSCLC, 35.9%. Also, the growth in the test on NCI-H522 lung is 2.3% (active); with A549/ATCC NSCLC, 32.5%; in the test with 786-0 renal it was 21.6%; with COLO 205 colon, -1.64% (active).
Turning to `CCOC(CN=Cc1cc(C)c2[nH]c3ccccc3c2c1C)OCC`, the growth in the test on NCI-H23 lung was 97.7%; in the test with NCI-H226 lung it was 6.9% (active); in the test with NCI-H322M lung, 113%; with HOP-62 NSCLC, 102%; in the test on NCI-H460 lung it was 83.1%; with HOP-92 NSCLC it was 115%. Also, the growth in the test with NCI-H522 lung is 113%; with A549/ATCC NSCLC, 102%; in the test on 786-0 renal, 93.2%; in the test with COLO 205 colon, 107%.
Take `Cc1ccc(Nc2nc(N)nc(CSCC(=O)NN)n2)cc1`: the growth in the test on NCI-H23 lung was 98.8%; in the test with NCI-H226 lung, 97.8%; with NCI-H322M lung, 100%; with HOP-62 NSCLC it was 101%; in the test with NCI-H460 lung it was 107%; with HOP-92 NSCLC, 95.6%. Also, the growth in the test with NCI-H522 lung was 96.7%; in the test on A549/ATCC NSCLC it was 107%; in the test on 786-0 renal, 100%; in the test with COLO 205 colon, 110%.
With `c1cc2ccc3cc2cc1CNCCOCCNCc1ccc2ccc(cc2c1)CNCCOCCNC3`, the growth with NCI-H23 lung is -52.6% (active); in the test on NCI-H226 lung it was -29.4% (active); in the test with NCI-H322M lung it was -10.7% (active); in the test with HOP-62 NSCLC, -10.2% (active); with NCI-H460 lung it was -9.48% (active); in the test on HOP-92 NSCLC it was -31.5% (active). The growth is -61.6% (active) in the test with NCI-H522 lung, 0.178% (active) in the test with A549/ATCC NSCLC, 43.5% in the test with 786-0 renal and -53.2% (active) in the test on COLO 205 colon.
On to `N#CC1=C(c2ccc(Br)cc2)NC(SCC(=O)c2ccc(Br)cc2)NC1=O` (stereo not given), for which the growth with NCI-H23 lung is 105%; in the test on NCI-H226 lung, 97%; in the test on NCI-H322M lung, 104%; with HOP-62 NSCLC it was 98.6%; in the test on NCI-H460 lung it was 107%; in the test with HOP-92 NSCLC, 102%. The growth is 99.5% with NCI-H522 lung, 93.8% in the test with A549/ATCC NSCLC, 92.6% in the test on 786-0 renal and 116% in the test with COLO 205 colon.
Turning to `COc1ccc(/C=N/C2=C(C#N)C(c3ccc(OC)cc3)c3ccc4ccccc4c3O2)cc1` (stereo not given), the growth in the test with NCI-H23 lung is 75.5%; in the test with NCI-H226 lung, 74.5%; in the test on NCI-H322M lung, 97.6%; with HOP-62 NSCLC it was 67%; in the test on NCI-H460 lung it was 75.6%; in the test on HOP-92 NSCLC, 70.3%. In addition, the growth was 45.5% in the test on NCI-H522 lung, 83.7% with A549/ATCC NSCLC, 95.1% in the test with 786-0 renal and 102% in the test with COLO 205 colon.
On to `CN(C)CCCn1c(=O)c2ccccc2c2ccccc21`, for which the growth with NCI-H23 lung is 76.8%; in the test on NCI-H226 lung, 87.6%; with NCI-H322M lung, 98.5%; with HOP-62 NSCLC, 80.1%; in the test with NCI-H460 lung it was 66.5%; with HOP-92 NSCLC, 45.5%. In addition, the growth is 53.1% in the test on NCI-H522 lung, 87.2% with A549/ATCC NSCLC, 68.4% in the test with 786-0 renal and 55% with COLO 205 colon.
As for `CC(C)CC(NC(=O)CN(Cc1ccccc1)S(C)(=O)=O)C(=O)O` (stereo not given), the growth is 93.1% in the test with NCI-H23 lung; 104% in the test with NCI-H226 lung; 93.8% in the test on NCI-H322M lung; 96% with HOP-62 NSCLC; 98.7% in the test with NCI-H460 lung; -0.442% (active) with HOP-92 NSCLC. In addition, the growth was 103% in the test on NCI-H522 lung, 96.5% with A549/ATCC NSCLC, 93.6% with 786-0 renal and 112% with COLO 205 colon.

These data come from PubChem BioAssay (NCI).
